About 1,000 (1.4%) of roughly 69,000 compounds showed an effect of 50% or more. What follows is part of a selection rich in strong results, with near analogues and random picks from the rest.
System: Leishmania donovani
Assay: Leishmania intramacrophage assay
Format: functional, organism-based
Parameters: scale not given: in the data most compounds retested in dose-response had high values

COc1ccc(CCN2C(=O)O[C@@H]3CN(C4CCSCC4)C[C@@H]32)cc1
Percent Effect (30.3 µM, […]): 4.59%

COc1cccn(C(C)C(=O)NC2CCCC2)c1=O (stereo not drawn)
Percent Effect (30.3 µM, […]): 28.93%

COc1ccc(CN2CCCC2c2cccc(F)c2)c(OC)c1OC (stereo not drawn)
Percent Effect (30.3 µM, […]): 53.41%

COc1cccc(CN2CCCC2c2cccc(F)c2)c1OC (stereo not drawn)
Percent Effect (30.3 µM, […]): 48.24%

COc1cc(CN2CCCC2c2cccc(F)c2)cc(OC)c1OC (stereo not drawn)
Percent Effect (30.3 µM, […]): 4.07%

Cc1cccc(OC2CCN(Cc3ncc[nH]3)CC2)c1
Percent Effect (30.3 µM, […]): -10.49%

Cc1nc[nH]c1CNC1CC(=O)N(CCc2cccc(Cl)c2)C1 (stereo not drawn)
Percent Effect (30.3 µM, […]): -19.6%

Clc1cccc(N2CCC(NCc3cc[nH]n3)C2)c1 (stereo not drawn)
Percent Effect (30.3 µM, […]): 14.09%

O=C1CC(NCc2ncc[nH]2)CN1CCc1cccc(Cl)c1 (stereo not drawn)
Percent Effect (30.3 µM, […]): 87.49%

CN1CCN(Cc2cccc(NCc3ncc[nH]3)c2)CC1
Percent Effect (30.3 µM, […]): 3.083%

O=C1CC(NCc2ccncc2)CN1CCc1cccc(Cl)c1 (stereo not drawn)
Percent Effect (30.3 µM, […]): 37.94%

Clc1cc(Cl)cc(CN2CCC(NCc3ncc[nH]3)CC2)c1
Percent Effect (30.3 µM, […]): 84.31%

Clc1cc(Cl)cc(CN2CCC(NCc3cc[nH]n3)CC2)c1
Percent Effect (30.3 µM, […]): 71.72%

COc1cc(OC)cc(N2CCC(NCc3cc[nH]n3)C2)c1 (stereo not drawn)
Percent Effect (30.3 µM, […]): 11.55%

Brc1ccc(CN2CCC(NCc3ncc[nH]3)CC2)cc1
Percent Effect (30.3 µM, […]): 85.49%

Clc1cccc(N2CCC(NCc3ncc[nH]3)C2)c1 (stereo not drawn)
Percent Effect (30.3 µM, […]): 26.13%

COc1ccc(CCN2CC(NCc3ncc[nH]3)CC2=O)cc1 (stereo not drawn)
Percent Effect (30.3 µM, […]): 17.72%

O=c1cnc2ccccc2n1CCCn1cccn1
Percent Effect (30.3 µM, […]): -23.4%

Cc1cc(O)c(OCC(=O)/N=c2\[nH]cc(C)s2)cn1
Percent Effect (30 µM, 30.03 µM): 13.79%

CC(=O)Nc1nc(C(=O)N2CCCC2c2noc(C3CC3)n2)cs1 (stereo not drawn)
Percent Effect (30.3 µM, […]): 0.7706%

CN1CC(c2ccccc2)CC12CCN(C(=O)c1cccnc1)CC2 (stereo not drawn)
Percent Effect (30.3 µM, […]): 13.25%

CC(C)n1ccnc1C1CCN(C(=O)C2COc3ccccc3O2)CC1 (stereo not drawn)
Percent Effect (30 µM, 30.03 µM): -2.599%

Cc1cc(C)nc(NCCC(=O)Nc2ccc(Cn3cncn3)cc2)n1
Percent Effect (30.3 µM, […]): 18.2%

COc1cc(N2CC[C@@H]3O[C@@H](c4ccncn4)C[C@H]3C2)ncn1
Percent Effect (30.3 µM, […]): 101.1%

COc1cc(N2CC[C@@H]3O[C@@H](c4ccnc(C)n4)C[C@H]3C2)ncn1
Percent Effect (30.3 µM, […]): 16.01%

Cc1ccc(N2CC[C@@H]3O[C@@H](c4ccncn4)C[C@H]3C2)nn1
Percent Effect (30.3 µM, […]): 12.48%

CC(=O)Nc1ncc(S(=O)(=O)Nc2ccccc2)s1
Percent Effect (30.3 µM, […]): -54.24%

CCc1nnc(CNC2CCCN(Cc3noc(C4CC4)n3)C2)o1 (stereo not drawn)
Percent Effect (30 µM): -1.291%

CCOCCOc1ccc(S(=O)(=O)N2CCc3c(nc[nH]c3=O)C2)cc1
Percent Effect (30.3 µM, […]): 59.04%

O=c1[nH]cnc2c1CCN(S(=O)(=O)c1ccc(Cl)cc1)C2
Percent Effect (30.3 µM, […]): 10.57%

O=c1[nH]cnc2c1CCN(S(=O)(=O)c1ccc(OC(F)(F)F)cc1)C2
Percent Effect (30.3 µM, […]): 24.26%

CC(=O)c1cn(CCC(=O)NCCC(=O)O)c2ccccc12
Percent Effect (30 µM, 30.03 µM): 18%

CN(C)c1cccc(C(=O)N2CCn3c(nnc3-c3ccccc3)C2)c1
Percent Effect (30.3 µM, […]): 3.878%

O=C1Nc2ccccc2CC12CCCN2Cc1ccc(F)cc1 (stereo not drawn)
Percent Effect (30.3 µM, […]): -31.7%

O=C1Nc2ccccc2CNC12CCN(CC1CCCC1)CC2
Percent Effect (30.3 µM, […]): -1.284%

O=C1Nc2ccccc2CN(C/C=C/c2ccccc2)C12CCNC2 (stereo not drawn)
Percent Effect (30.3 µM, […]): 95.58%

O=C1Nc2ccccc2CN(CC2CC2)C12CCNC2 (stereo not drawn)
Percent Effect (30.3 µM, […]): 19.67%

O=C1Nc2ccccc2CN(CC2CCCC2)C12CCNC2 (stereo not drawn)
Percent Effect (30.3 µM, […]): 67.89%

CCCN1Cc2ccccc2NC(=O)C12CCNC2 (stereo not drawn)
Percent Effect (30.3 µM, […]): 13.56%

CC(C)NC(=O)Nc1ccc(-c2nc(C(C)C)no2)cc1
Percent Effect (30.3 µM, […]): -3.03%

Cc1nc2[nH]cc(C(=O)N3CCCCC3c3ccc(F)cc3)c(=O)n2n1 (stereo not drawn)
Percent Effect (30.3 µM, […]): -11.65%

Cc1cc(=O)c(C(=O)N2CCCCC2c2ccc(F)cc2)c[nH]1 (stereo not drawn)
Percent Effect (30.3 µM, […]): 7.21%

Cc1cc2[nH]cc(C(=O)N3CCCCC3c3ccc(F)cc3)c(=O)n2n1 (stereo not drawn)
Percent Effect (30.3 µM, […]): 54.57%

COc1c(CNCCNC(=O)c2ccco2)c(C)nn1C
Percent Effect (30 µM, 30.03 µM): 1.036%

CCn1nc(C)c2ccn(CC(=O)NCCCOC)c(=O)c21
Percent Effect (30.3 µM, […]): 6.815%

Cc1cc(C(=O)N2CCCC(c3nccn3Cc3cscn3)C2)on1 (stereo not drawn)
Percent Effect (30.3 µM, […]): 7.716%

Cc1nc2ccccn2c1CN1C[C@@H](CN2CCOCC2)[C@@H](CO)C1
Percent Effect (30.3 µM, […]): 60.75%

Cc1nc2ccccn2c1CN1C[C@@H](CN(C)C)[C@@H](CO)C1
Percent Effect (30.3 µM, […]): 28.56%

Cc1ccccc1OC1CN(Cc2c(C)nc3ccccn23)C1
Percent Effect (30.3 µM, […]): 56.4%

Cc1nc2ccccn2c1CN1C[C@@H](CN(C)CCO)[C@@H](CO)C1
Percent Effect (30.3 µM, […]): 17.46%

COc1ccccc1OC1CN(C(=O)Cc2c(C)nc3ccccn23)C1
Percent Effect (30.3 µM, […]): 42.17%

Cc1nc(CN2C[C@@H](CN3CCOCC3)[C@@H](CO)C2)c2ccccn12
Percent Effect (30.3 µM, […]): -8.953%

CC(C)CCc1nc(CNCC2CN(C)CCO2)cs1 (stereo not drawn)
Percent Effect (30 µM): 42.41%

CCN1C(=O)C2(CCOCC2)c2cc(NC(=O)c3cc(C)n[nH]3)ccc21
Percent Effect (30.3 µM, […]): 7.521%

Cc1nonc1CC(=O)N1CCC2(CCCN(C3CCOCC3)C2=O)C1 (stereo not drawn)
Percent Effect (30.3 µM, […]): 40.04%

O=C(c1c[nH]nn1)N1CCCC1C1CCCCC1 (stereo not drawn)
Percent Effect (30.3 µM, […]): 34.69%

Cc1cc(C)n(C2CCN(S(=O)(=O)N3CCOCC3)CC2)n1
Percent Effect (30.3 µM, […]): -18.5%

O=C(NCC(O)c1ccccc1Cl)c1cccc(-n2cnnn2)c1 (stereo not drawn)
Percent Effect (30 µM, 30.03 µM): 18.08%

CN(C)C(CNC(=O)c1ccc(-n2cnnn2)cc1)c1ccccc1Cl (stereo not drawn)
Percent Effect (30.3 µM, […]): 52.55%

CN(C)C(CNC(=O)c1cccc(-n2cnnn2)c1)c1ccccc1Cl (stereo not drawn)
Percent Effect (30 µM, 30.03 µM): -12.85%

Cc1ncc(CNC(C)(C)CO)c2cc(C(=O)c3ccc(Br)cc3)oc12
Percent Effect (30.3 µM, […]): 44.76%

Cc1ncc(CNCCO)c2cc(C(=O)c3ccc(Br)cc3)oc12.Cl
Percent Effect (30.3 µM, […]): 52.55%

Cc1ncc(CNCC(C)O)c2cc(C(=O)c3ccc(Br)cc3)oc12.Cl (stereo not drawn)
Percent Effect (30.3 µM, […]): 46.85%

CCn1nc(C)c2ncnc(NCCn3cccn3)c21
Percent Effect (30.3 µM, […]): -8.829%

N#Cc1ccc(N2CCC3(CC2)COCCN3Cc2cccnc2)cc1.O=C(O)C(F)(F)F
Percent Effect (30.3 µM, […]): -0.3912%

CNc1ncc2c(n1)CN(C1CC(C)(C)NC(C)(C)C1)C2=O
Percent Effect (30.3 µM, […]): 57.04%

CC1(C)CC(N2Cc3nc(N)ncc3C2=O)CC(C)(C)N1
Percent Effect (30 µM, 30.03 µM): 0.1811%

CNc1ncc2c(n1)CN(C1CCCC1)C2=O
Percent Effect (30.3 µM, […]): -21.11%

CCc1nsc(NC2CC(=O)N(C3CC3)C2)n1 (stereo not drawn)
Percent Effect (30.3 µM, […]): 25.34%

Cc1ccc(-c2[nH]c3ccccc3c2C(=O)O)c(C)c1
Percent Effect (30.3 µM, […]): 12.49%

COCCN1CCC(CNC(=O)Nc2ccc(F)c(Cl)c2)C1 (stereo not drawn)
Percent Effect (30.3 µM, […]): 9.001%

COCCN1CCC(CNC(=O)Nc2ccc(SC(F)(F)F)cc2)C1 (stereo not drawn)
Percent Effect (30.3 µM, […]): 43.78%

COCCN1CCC(CNC(=O)Nc2ccc(-c3ccccc3)cc2)C1 (stereo not drawn)
Percent Effect (30.3 µM, […]): 93.25%

Cc1cccc(CN2CCC3(CC(C(=O)NCC(C)C)=NO3)C2)c1 (stereo not drawn)
Percent Effect (30.3 µM, […]): 14.53%

CN(Cc1ccc([S+](C)[O-])cc1)c1ccc(C(F)(F)F)cn1 (stereo not drawn)
Percent Effect (30.3 µM, […]): 54.49%

CN(Cc1ccc([S+](C)[O-])cc1)c1ccc(Br)cn1 (stereo not drawn)
Percent Effect (30.3 µM, […]): 20.24%

CN(Cc1ccccc1)c1ccc(C(F)(F)F)cn1
Percent Effect (30.3 µM, […]): 14.63%

Cn1ccnc1CN1CCCN(C(=O)CC(C2CC2)C2CC2)CC1
Percent Effect (30 µM): 10.73%

Cn1nc(C(=O)NCc2cccs2)c2c1CCS(=O)(=O)C2
Percent Effect (30.3 µM, […]): 62.35%

Cn1nc(C(=O)NCc2ccccn2)c2c1CCS(=O)(=O)C2
Percent Effect (30 µM, 30.03 µM): -1.622%

Cc1ncc(CNC(=O)c2nn(C)c3c2CS(=O)(=O)CC3)s1
Percent Effect (30 µM, 30.03 µM): 17.47%

CN1C(=O)CCCC12CCCN(Cc1cccs1)C2.O=C(O)C(F)(F)F (stereo not drawn)
Percent Effect (30.3 µM, […]): 13.27%

OC(COCc1ccccc1F)CN1CCC(Cn2cccn2)CC1 (stereo not drawn)
Percent Effect (30.3 µM, […]): 8.392%

Cc1ccc(CN2C[C@@H]3CN(C(=O)c4cccn4C)C[C@@H]3C2)cc1.O=C(O)C(F)(F)F
Percent Effect (30.3 µM, […]): -2.2%

Cc1noc(C)c1CNc1c(N2CCCC2)cccc1N1CCCC1
Percent Effect (30.3 µM, […]): 97.2%

Cc1noc(CNc2c(N3CCCC3)cccc2N2CCCC2)n1
Percent Effect (30.3 µM, […]): 45.54%

COc1ccccc1N1CCC(NCc2c(C)noc2C)C1 (stereo not drawn)
Percent Effect (30.3 µM, […]): 7.918%

Cc1cc(CN2CCC(N(C)Cc3noc(C4CC4)n3)C2)on1 (stereo not drawn)
Percent Effect (30 µM): 11.66%

O=C(c1ccncc1)N1CCCn2c(CN3CCCCC3)nnc2C1
Percent Effect (30 µM, 30.03 µM): -1.304%

CN1CC(c2cc(O)nc(NCc3ccccc3Cl)n2)CC1=O (stereo not drawn)
Percent Effect (30.3 µM, […]): 7.659%

Cc1nc(C2(O)CCCNCC2)sc1CCOc1ccccc1Cl.Cl (stereo not drawn)
Percent Effect (30.3 µM, […]): 22.61%

CCN1CCCC(O)(c2nc(C)c(CCOc3ccccc3Cl)s2)CC1 (stereo not drawn)
Percent Effect (30.3 µM, […]): 29.58%

Cc1ncc(C(=O)NCCOc2ccccc2F)c(C)n1
Percent Effect (30.3 µM, […]): 48.08%

Cc1nc(C2(O)CCCNCC2)sc1CCOc1ccccc1F.Cl (stereo not drawn)
Percent Effect (30.3 µM, […]): 57.78%

CCN1CCCC(O)(c2nc(C)c(CCOc3ccccc3F)s2)CC1 (stereo not drawn)
Percent Effect (30.3 µM, […]): 7.204%

CC/N=c1/c(NC(=O)C2CC2)c(O)oc2ccccc12
Percent Effect (30.3 µM, […]): -64.73%

CNC(=O)C(C)(C)CNC(=O)Nc1ccc(C)cn1
Percent Effect (30.3 µM, […]): -4.041%

CN1CCC(N2CCC(C(=O)N(C)C)CC2)CC1.O=C(O)C(F)(F)F.O=C(O)C(F)(F)F
Percent Effect (30.3 µM, […]): 15.52%

Cc1cc(C(=O)NCc2ccnc(N3CCN(C)CC3)c2)no1
Percent Effect (30 µM): 35.55%

COc1cc(-c2nccn2C(C)CCn2cccn2)cc2c1OCO2 (stereo not drawn)
Percent Effect (30.3 µM, […]): 30.8%

COc1ncc(-c2nccn2C(C)CCn2cccn2)cn1 (stereo not drawn)
Percent Effect (30.3 µM, […]): 51.46%

COCCCn1ccnc1-c1cnc(OC)nc1
Percent Effect (30 µM, 30.03 µM): 27.45%

CCOCCNC(=O)c1cccnc1Sc1cc(OC)ccc1OC
Percent Effect (30.3 µM, […]): 14.43%

From ChEMBL document CHEMBL3988442, “University of Dundee, Small-Polar-MMV Screening Library” (2021)
